According to PubChem BioAssay:
The source made the active and inactive calls. Unless noted, the rule behind the calls is not given here.

Experiments:
[1] = kinase inhibitors against Plasmodium liver-stage infection, cell-based, known kinase inhibitor set, luminescence, hepatoma host viability (AID 624392); details: Plasmodium liver stage in hepatoma cells, luciferase luminescence, concentration not given here; liver cell % of control: measured here: host liver cell viability; parasite % of control: stronger effect = lower value;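 note: infected cells incubated roughly two days before readout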
[2] = modulators of glucocorticoid suppression of NF-kB, cell-based, luciferase, IL-1B stimulus, dexamethasone (AID 624486); details: NF-kB luciferase reporter, IL-1B + dexamethasone, luminescence; percent of negative control (+Dex): actives lie on both sides, concentration not given here; z-score: measured here: IL-1B alone, no Dex;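 for percent of negative control (+Dex): 100% = mean signal of vehicle control wells on the plate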
[3] = kinase inhibitors altering Pseudomonas killing of worms, whole organism (AID 651566);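 note: tested at 14 µM; sign flipped so higher z means a lower ratio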; details: C. elegans killed by P. aeruginosa, survival ratio
[4] = activators of macrophage pro-inflammatory response, cell-based, murine, luminescence (AID 652131); details: murine macrophage pro-inflammatory reporter, stronger effect = higher value
[5] = target: Cellular tumor antigen p53 (Homo sapiens) (UniProt P04637); assay: kinase inhibitors altering GFP-p53 stability in HPV16-positive cells, imaging, known kinase inhibitor set, EGFP/DsRed ratio (AID 1053116); details: stronger effect = higher value; EGFP object count: measured here: GFP-p53 positive objects count;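 note: cells exposed to compounds for 24 h at 37 °C before reading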
[6] = IRF3 reporter activation in THP-1 macrophages, cell-based, PMA-stimulated THP-1, luminescence (AID 1053176); details: PMA-differentiated THP-1, IRF3 reporter luminescence; stronger effect = higher value
[7] = survival rescue of mitochondrial mutant cells in low glucose, primary screen, MELAS cybrids, Rieske KO mouse fibroblasts, CellTiter-Glo (AID 1508586;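 active = mean z-score across replicates of 1.96 or higher in either the MELAS or the Rieske mutant cell line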;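 note: z relative to plate mean and SD of compound and empty wells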)
[8] = MELAS cybrid survival, CellTiter-Glo 48 h, stronger effect = higher value
[9] = Rieske KO mouse fibroblast survival, CellTiter-Glo 72 h

Chain of Cellular tumor antigen p53 (Homo sapiens) (P04637 whole entry, looked up): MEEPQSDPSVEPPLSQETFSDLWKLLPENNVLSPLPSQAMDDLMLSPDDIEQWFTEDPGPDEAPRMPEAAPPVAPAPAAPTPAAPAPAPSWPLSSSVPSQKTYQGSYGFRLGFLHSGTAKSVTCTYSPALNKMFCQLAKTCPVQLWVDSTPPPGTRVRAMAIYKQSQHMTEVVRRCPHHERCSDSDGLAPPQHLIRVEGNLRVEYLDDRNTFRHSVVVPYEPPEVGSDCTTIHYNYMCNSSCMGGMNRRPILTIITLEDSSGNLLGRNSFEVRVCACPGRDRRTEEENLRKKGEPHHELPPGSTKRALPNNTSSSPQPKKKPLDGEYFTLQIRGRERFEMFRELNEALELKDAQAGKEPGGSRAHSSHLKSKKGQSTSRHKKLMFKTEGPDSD

In the case of `CNC(=O)c1ncccc1Nc1nc(Nc2cc3c(cc2OC)CCCN3C(=O)CN(C)C)nc2[nH]ccc12`, the liver cell % of control [1] is reported as 91.6%, the parasite % of control [1] is reported as 670% (inactive) and the percent of negative control (+Dex) [2] is reported as 99.5% (inactive). For the same compound, the z-score [2] was 0.22, the z-score [3] was 0.02 (inactive) and the z-score [4] was 0.337 (inactive). For the same compound, the EGFP object count [5] was 3, the EGFP/DsRed ratio [5] was 0.0957 (inactive) and the fraction signal [6] was -0.01 (inactive). The z-score [7, 8] was 6.01 (active) and the z-score [7, 9] was 11.9.

In the case of `NS(=O)(=O)c1ccc(N=Nc2c(O)[nH]c3ccc(C(=O)NCCCn4ccnc4)cc23)cc1`, the liver cell % of control [1] is reported as 94%, the parasite % of control [1] is reported as 116% (inactive) and the percent of negative control (+Dex) [2] is reported as 83% (inactive). For the same compound, the z-score [2] was -0.125, the z-score [3] was 0.195 (inactive) and the z-score [4] was 0.038 (inactive). For the same compound, the EGFP object count [5] was 6, the EGFP/DsRed ratio [5] was 0.239 (inactive) and the fraction signal [6] was -0.0065 (inactive). The z-score [7, 8] was -0.0137 (inactive) and the z-score [7, 9] was -0.000813.

In the case of `Fc1ccc(-c2ncn(CCCN3CCOCC3)c2-c2ccncc2)cc1`, the liver cell % of control [1] is reported as 110%, the parasite % of control [1] is reported as 145% (inactive) and the percent of negative control (+Dex) [2] is reported as 98.5% (inactive). For the same compound, the z-score [2] was 1.32, the z-score [3] was 0.18 (inactive) and the z-score [4] was -0.092 (inactive). The EGFP object count [5] was 4, the EGFP/DsRed ratio [5] was 0.0405 (inactive) and the fraction signal [6] was -0.0075 (inactive). For the same compound, the z-score [7, 8] was -1.02 (inactive) and the z-score [7, 9] was 0.219.

In the case of `CCN(CC)Cc1ccc(Nc2nccc(-c3cnn4ncccc34)n2)cc1`, the liver cell % of control [1] is reported as 52.3%, the parasite % of control [1] is reported as 12.5% (active) and the percent of negative control (+Dex) [2] is reported as 3% (active). For the same compound, the z-score [2] was -9.2, the z-score [3] was -0.59 (inactive) and the z-score [4] was -2.04 (inactive). For the same compound, the EGFP object count [5] was 3, the EGFP/DsRed ratio [5] was 0.0517 (inactive) and the fraction signal [6] was 0.0075 (inactive). The z-score [7, 8] was 0.539 (inactive) and the z-score [7, 9] was 1.65.

In the case of `CS(=O)(=O)Nc1ccc(-c2ccc3c(NC(=O)C4CC4)n[nH]c3c2)cc1`, the liver cell % of control [1] is reported as 98.9%, the parasite % of control [1] is reported as 96.9% (inactive) and the percent of negative control (+Dex) [2] is reported as 94% (inactive). The z-score [2] was 0.82, the z-score [3] was 0.39 (inactive) and the z-score [4] was -0.745 (inactive). The EGFP object count [5] was 3, the EGFP/DsRed ratio [5] was 0.0815 (inactive) and the fraction signal [6] was -0.009 (inactive). The z-score [7, 8] was 0.24 (inactive) and the z-score [7, 9] was -0.0618.

In the case of `CS(=O)(=O)CCNCc1ccc(-c2ccc3ncnc(Nc4ccc(OCc5cccc(C(F)(F)F)c5)cc4)c3c2)o1`, the liver cell % of control [1] is reported as 91.4%, the parasite % of control [1] is reported as 126% (inactive) and the percent of negative control (+Dex) [2] is reported as 85% (inactive). The z-score [2] was -0.68, the z-score [3] was -0.1 (inactive) and the z-score [4] was 0.289 (inactive). The EGFP object count [5] was 4.5, the EGFP/DsRed ratio [5] was 0.109 (inactive) and the fraction signal [6] was 0.018 (inactive). The z-score [7, 8] was 0.798 (inactive) and the z-score [7, 9] was -0.393.

For `C[C@@H](Oc1cc(-n2cnc3ccc(OCC4CCN(C)CC4)cc32)sc1C(N)=O)c1ccccc1C(F)(F)F`, the liver cell % of control [1] was 80.7%, the parasite % of control [1] was 130% (inactive) and the percent of negative control (+Dex) [2] was 98.5% (inactive). For the same compound, the z-score [2] was -0.76, the z-score [3] was -1.17 (inactive) and the z-score [4] was -2 (inactive). The EGFP object count [5] was 12, the EGFP/DsRed ratio [5] was 0.346 (inactive) and the fraction signal [6] was -0.0025 (inactive). The z-score [7, 8] was 0.571 (inactive) and the z-score [7, 9] was 0.279.

With `O=C(NCC1CC1)c1ccc(-c2cccc(C(=O)NC3CC3)c2)cc1` the liver cell % of control [1] was 164%, the parasite % of control [1] was 130% (inactive) and the percent of negative control (+Dex) [2] was 91.5% (inactive). The z-score [2] was 1.28, the z-score [3] was -0.465 (inactive) and the z-score [4] was 1.36 (inactive). For the same compound, the EGFP object count [5] was 4.5, the EGFP/DsRed ratio [5] was 0.0862 (inactive) and the fraction signal [6] was 0 (inactive). The z-score [7, 8] was -0.117 (inactive) and the z-score [7, 9] was -0.418.

With `NS(=O)(=O)c1ccc(N=Nc2c(O)[nH]c3ccc(-c4cnco4)cc23)cc1` the liver cell % of control [1] was 87.3%, the parasite % of control [1] was 140% (inactive) and the percent of negative control (+Dex) [2] was 104% (inactive). The z-score [2] was 0.22, the z-score [3] was -0.29 (inactive) and the z-score [4] was 3.29 (inactive). For the same compound, the EGFP object count [5] was 10, the EGFP/DsRed ratio [5] was 0.401 (inactive) and the fraction signal [6] was 0.0025 (inactive). The z-score [7, 8] was 0.293 (inactive) and the z-score [7, 9] was -0.0502.

In the case of `CCn1c(-c2nonc2N)nc2c(C#CC(C)(C)O)nc(O[C@@H](CN)c3ccccc3)cc21`, the liver cell % of control [1] is reported as 49.4%, the parasite % of control [1] is reported as 14.1% (inactive) and the percent of negative control (+Dex) [2] is reported as 132% (inactive). The z-score [2] was 3.44, the z-score [3] was 0.92 (inactive) and the z-score [4] was 1 (inactive). The EGFP object count [5] was 10.5, the EGFP/DsRed ratio [5] was 0.166 (inactive) and the fraction signal [6] was 0.0005 (inactive). For the same compound, the z-score [7, 8] was 1.1 and the z-score [7, 9] was 4.

With `CS(=O)(=O)Nc1ccc(N=Cc2c(O)[nH]c3ccccc23)cc1` the liver cell % of control [1] was 95.2%, the parasite % of control [1] was 107% (inactive) and the percent of negative control (+Dex) [2] was 108% (inactive). For the same compound, the z-score [2] was 1.36, the z-score [3] was 0.265 (inactive) and the z-score [4] was 2.34 (inactive). For the same compound, the EGFP object count [5] was 4, the EGFP/DsRed ratio [5] was 0.123 (inactive) and the fraction signal [6] was -0.0045 (inactive). The z-score [7, 8] was 1.4 (inactive) and the z-score [7, 9] was -0.36.

With `N#Cc1ccc2c(-c3ccnc(NC4CC4)n3)c(-c3ccc(F)cc3)nn2c1` the liver cell % of control [1] was 122%, the parasite % of control [1] was 87.3% (inactive) and the percent of negative control (+Dex) [2] was 106% (inactive). For the same compound, the z-score [2] was 0.525, the z-score [3] was -0.52 (inactive) and the z-score [4] was 2.06 (inactive). For the same compound, the EGFP object count [5] was 0.5, the EGFP/DsRed ratio [5] was 0.00284 (inactive) and the fraction signal [6] was 0 (inactive). For the same compound, the z-score [7, 8] was -0.69 (inactive) and the z-score [7, 9] was -0.125.

For `Cc1ccc(O)cc1Nc1ccnc2ccc(S(C)(=O)=O)cc12`, the liver cell % of control [1] was 79.8%, the parasite % of control [1] was 60.9% (inactive) and the percent of negative control (+Dex) [2] was 60.5% (inactive). The z-score [2] was -3.46, the z-score [3] was 0.285 (inactive) and the z-score [4] was 0.671 (inactive). For the same compound, the EGFP object count [5] was 3, the EGFP/DsRed ratio [5] was 0.0595 (inactive) and the fraction signal [6] was -0.007 (inactive). It also gave a z-score [7, 8] of -0.116 and a z-score [7, 9] of 3.87.

With `NS(=O)(=O)c1ccc(NC2CC(c3ccc(O)c(F)c3)NN2)cc1` (stereo not given) the liver cell % of control [1] was 113%, the parasite % of control [1] was 139% (inactive) and the percent of negative control (+Dex) [2] was 94.5% (inactive). The z-score [2] was -0.075, the z-score [3] was -1.04 (inactive) and the z-score [4] was -0.229 (inactive). The EGFP object count [5] was 2.5, the EGFP/DsRed ratio [5] was 0.101 (inactive) and the fraction signal [6] was 0.0025 (inactive). For the same compound, the z-score [7, 8] was -0.752 (inactive) and the z-score [7, 9] was -0.137.

For `COc1ccc(CNC(=O)c2ccc(-c3cc(-c4nnc(C)o4)ccc3C)cc2)cc1`, the liver cell % of control [1] was 172%, the parasite % of control [1] was 67.1% (inactive) and the percent of negative control (+Dex) [2] was 102% (inactive). The z-score [2] was 0.42, the z-score [3] was 1.23 (inactive) and the z-score [4] was -0.363 (inactive). The EGFP object count [5] was 3, the EGFP/DsRed ratio [5] was 0.129 (inactive) and the fraction signal [6] was -0.008 (inactive). The z-score [7, 8] was -0.23 (inactive) and the z-score [7, 9] was -0.248.
